Source: PubChem BioAssay (NCATS)
Records with an inconclusive call do not appear. A call without a number means that no potency is given here. Active and inactive are the calls of the source. The call rests on the fitted dose curve; in most records, active means well fitted inhibition curve with a large enough effect; inconclusive means small, poorly fitted or top-dose-only effect; inactive means flat fitted curve, though single readings scatter.

Assays:
Experiment in all cases: qHTS profiling for inhibitors of Plasmodium falciparum proliferation (AID 504749); further: nearly all actives have a fitted effect of over 60% in size
Conditions in all cases: P. falciparum in erythrocytes, SYBR Green DNA, 72 h; series mostly up to 28.7 µM
CP191 = system: CP191
How it was run: (§1)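 Fluorescence of SYBR Green-bound parasite DNA, read at 485/535 nm, served as the growth measure. Infected erythrocytes were cultured with compound 72 h; artemisinin (0.29 uM) and DMSO wells defined the normalization range.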

CP192 = system: CP192
How it was run: as §1

CP194 = system: CP194
How it was run: as §1

CP201 = system: CP201
How it was run: as §1

CP203 = system: CP203
How it was run: as §1

CP211 = system: CP211
How it was run: as §1

CP215 = system: CP215
How it was run: as §1

CP217 = system: CP217
How it was run: as §1

CP237 = system: CP237
How it was run: as §1

CP238 = system: CP238
How it was run: as §1
Potency means the concentration at half of the fitted maximal effect.

| SMILES | Potency (CP191) | Potency (CP192) | Potency (CP194) | Potency (CP201) | Potency (CP203) | Potency (CP211) | Potency (CP215) | Potency (CP217) | Potency (CP237) | Potency (CP238) |
| --- | --- | --- | --- | --- | --- | --- | --- | --- | --- | --- |
| C[C@](N)(Cc1ccc(O)c(O)c1)C(=O)O | inactive | inactive | inactive | inactive | inactive | inactive | inactive | inactive | inactive | inactive |
| Cn1cnc2c1c(=O)[nH]c(=O)n2C | inactive | inactive | inactive | inactive | inactive | inactive | inactive | inactive | inactive | inactive |
| CC(C)(Oc1ccc(C2CC2(Cl)Cl)cc1)C(=O)O (stereo unspecified) | inactive | inactive | inactive | inactive | inactive | inactive | inactive | inactive | inactive | inactive |
| CC(C)NCC(O)c1ccc(O)c(O)c1 (stereo unspecified) | inactive | inactive | inactive | inactive | inactive | inactive | inactive | inactive | inactive | inactive |
| N[C@@H](Cc1c[nH]c2ccc(O)cc12)C(=O)O | inactive | inactive | inactive | inactive | inactive | inactive | inactive | inactive | inactive | inactive |
| NC(=O)NO | inactive | inactive | inactive | inactive | inactive | inactive | inactive | inactive | inactive | inactive |
| CN(C)c1nc(N(C)C)nc(N(C)C)n1 | inactive | inactive | inactive | inactive | inactive | inactive | inactive | inactive | inactive | inactive |
| CN(C)CCCN1c2ccccc2CCc2ccc(Cl)cc21 |  |  |  | inactive |  | inactive |  |  |  | inactive |
| O=C(c1ccc(OCCN2CCCCC2)cc1)c1c(-c2ccc(O)cc2)sc2cc(O)ccc12 | 5.01 µM (active) |  |  | 9.53 µM (active) | 16.9 µM (active) |  | 19 µM (active) |  | 3.55 µM (active) |  |
| CNCCCC12CCC(c3ccccc31)c1ccccc12 |  | inactive |  | inactive |  |  | inactive | inactive |  | inactive |
| O=C(Nc1ccc([N+](=O)[O-])cc1Cl)c1cc(Cl)ccc1O | 0.891 µM (active) |  |  |  | 0.478 µM (active) |  | 0.536 µM (active) |  | 1.12 µM (active) | inactive |
| OCCN1CCN(CCCN2c3ccccc3Sc3ccc(C(F)(F)F)cc32)CC1 | 7.94 µM (active) |  | 10.7 µM (active) | 8.49 µM (active) | 13.5 µM (active) | 7.57 µM (active) | 13.5 µM (active) | 10 µM (active) | 12.6 µM (active) | 8.91 µM (active) |
| CCOC(=O)C(C)(C)Oc1ccc(Cl)cc1 | inactive | inactive | inactive | inactive | inactive | inactive | inactive | inactive | inactive | inactive |
| Clc1ccc2nsnc2c1NC1=NCCN1 | inactive | inactive | inactive | inactive |  | inactive | inactive | inactive | inactive | inactive |
| O=C(c1ccc(F)cc1)C1CCN(CCn2c(=O)[nH]c3ccccc3c2=O)CC1 |  | inactive | inactive | inactive | inactive | inactive |  | inactive | inactive | inactive |
| Cc1ccc(-c2cc(C(F)(F)F)nn2-c2ccc(S(N)(=O)=O)cc2)cc1 |  |  |  |  |  |  | 13.5 µM (active) |  |  | inactive |
| O=c1[nH]cc(F)c(=O)[nH]1 |  |  |  |  |  |  | inactive |  |  |  |
| Clc1ccc2c(c1)C(N1CCNCC1)=Nc1ccccc1O2 |  | inactive |  | inactive | inactive | inactive |  |  | 7.08 µM (active) |  |
| CC(COc1ccccc1)N(CCCl)Cc1ccccc1 (stereo unspecified) | inactive | inactive |  | inactive |  | inactive |  |  | 11.2 µM (active) |  |
| Cn1c(=O)c2c(ncn2C)n(C)c1=O | inactive | inactive | inactive | inactive | inactive | inactive | inactive | inactive | inactive | inactive |
| CN1CCC(=C2c3ccccc3CC(=O)c3sccc32)CC1 |  | inactive |  |  | 8.49 µM (active) |  |  |  |  |  |
| Nc1c2c(nc3ccccc13)CCCC2 |  |  |  | inactive |  |  |  | inactive |  | inactive |
| CCOC(=O)Nc1ccc(NCc2ccc(F)cc2)nc1N | 11.2 µM (active) |  |  |  | inactive |  |  | 10 µM (active) | 10 µM (active) |  |

| SMILES | Potency (CP191) | Potency (CP192) | Potency (CP194) | Potency (CP201) | Potency (CP203) | Potency (CP211) | Potency (CP215) | Potency (CP217) | Potency (CP237) | Potency (CP238) |
| --- | --- | --- | --- | --- | --- | --- | --- | --- | --- | --- |
| CC#C[C@]1(O)CC[C@H]2[C@@H]3CCC4=CC(=O)CCC4=C3[C@@H](c3ccc(N(C)C)cc3)C[C@@]21C | 11.2 µM (active) |  | 16.9 µM (active) | 15.1 µM (active) | 19 µM (active) | 13.5 µM (active) | 12 µM (active) | 11.2 µM (active) | 11.2 µM (active) |  |
| COc1ccc(CCN(C)CCCC(C#N)(c2ccc(OC)c(OC)c2)C(C)C)cc1OC (stereo unspecified) | inactive | inactive |  | inactive |  |  |  | inactive |  | inactive |
| Cc1cc(C(C)(C)C)cc(C)c1CC1=NCCN1 | inactive |  | inactive | inactive | inactive | inactive | inactive | inactive | 3.98 µM (active) | inactive |
| O=c1c(O)c(-c2ccc(O)c(O)c2)oc2cc(O)cc(O)c12 |  |  |  |  |  |  | 13.5 µM (active) |  |  |  |
| Clc1ccc(C(c2ccccc2Cl)C(Cl)Cl)cc1 (stereo unspecified) |  | inactive |  |  |  |  |  | inactive | inactive | inactive |
| COc1cc2c(c(OC)c1OC)-c1ccc(OC)c(=O)cc1[C@@H](NC(C)=O)CC2 | inactive | inactive | inactive | inactive | inactive | inactive |  | inactive | inactive | inactive |
| COc1ccccc1OCCNCC(O)COc1cccc2[nH]c3ccccc3c12 (stereo unspecified) |  | inactive |  | inactive |  | inactive |  |  | 12.6 µM (active) |  |
| CN(Cc1cnc2nc(N)nc(N)c2n1)c1ccc(C(=O)N[C@@H](CCC(=O)O)C(=O)O)cc1 |  | inactive | inactive | inactive | inactive | inactive | inactive |  | 0.1 µM (active) |  |
| O=C1N(c2ccccc2)c2ccccc2C1(Cc1ccncc1)Cc1ccncc1 | inactive | inactive | inactive | inactive | inactive | inactive | inactive | inactive |  | inactive |
| CS(=O)(=O)Nc1ccc([N+](=O)[O-])cc1Oc1ccccc1 | inactive | inactive | inactive | inactive | inactive | inactive | inactive | inactive | inactive | inactive |
| CC(C)NCC(O)COc1ccc(CCOCC2CC2)cc1 (stereo unspecified) |  | inactive | inactive | inactive | inactive | inactive | inactive | inactive | inactive | inactive |
| CN(C)CCC=C1c2ccccc2C=Cc2ccccc21 |  | inactive |  |  |  | inactive |  | inactive | inactive |  |
| CN(CCOc1ccc(NS(C)(=O)=O)cc1)CCc1ccc(NS(C)(=O)=O)cc1 | inactive | inactive | inactive | inactive | inactive | inactive |  | inactive | inactive | inactive |
| COc1ccc2[nH]cc(CCNC(C)=O)c2c1 | inactive | inactive | inactive | inactive | inactive | inactive |  | inactive | inactive | inactive |
| CC[C@@]1(O)C(=O)OCc2c1cc1n(c2=O)Cc2cc3c(CN(C)C)c(O)ccc3nc2-1 | 8.91 µM (active) |  | 4.78 µM (active) |  | 6.75 µM (active) | 6.01 µM (active) | 6.01 µM (active) |  | 8.91 µM (active) |  |
| CN(C)C(=N)N=C(N)N | inactive |  |  | inactive |  |  |  | inactive | inactive | inactive |
| O=C1c2c(O)ccc(O)c2C(=O)c2c(NCCNCCO)ccc(NCCNCCO)c21 | 3.55 µM (active) |  | 6.42 µM (active) | 6.42 µM (active) |  | 6.42 µM (active) | 6.42 µM (active) | 3.55 µM (active) | 1.26 µM (active) | 3.16 µM (active) |
| CC12CC3CC(C)(C1)CC(N)(C3)C2 | inactive | inactive | inactive | inactive | inactive | inactive | inactive | inactive |  | inactive |
| NC12CC3CC(CC(C3)C1)C2 | inactive | inactive | inactive | inactive | inactive | inactive | inactive | inactive |  | inactive |
| Nc1nc2c(ncn2COC(CO)CO)c(=O)[nH]1 | inactive | inactive | inactive | inactive | inactive | inactive |  | inactive | inactive | inactive |
| CN(C)CCOC(c1ccccc1)c1ccccc1 | inactive | inactive |  | inactive |  |  | inactive | inactive |  |  |
| CC1(CN2CCC(n3c(=O)[nH]c4ccccc43)CC2)OCc2ccccc2-n2cccc21 (stereo unspecified) |  | inactive |  |  |  |  |  |  |  |  |
| CCCCc1oc2ccccc2c1C(=O)c1cc(I)c(OCCN(CC)CC)c(I)c1 | 8.91 µM (active) |  |  |  | 15.1 µM (active) |  | 15.1 µM (active) | 5.62 µM (active) | 7.08 µM (active) | 7.94 µM (active) |
